# High-throughput results: PubChem BioAssay, The Scripps Research Institute Molecular Screening Center
# FBW7 act: human FBW7 E3 ligase activation, primary screen | Q969H0 | 0.13% of 650,000 active | AlphaScreen FBW7–phospho-cyclin E peptide binding, activator screen | normalized activity (activation), % at 26.1 µM; in the data active = normalized activity above about 1.9%;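 note: purified mutant Fbw7 with reduced substrate affinity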
# Target sequence (Q969H0 whole entry, looked up): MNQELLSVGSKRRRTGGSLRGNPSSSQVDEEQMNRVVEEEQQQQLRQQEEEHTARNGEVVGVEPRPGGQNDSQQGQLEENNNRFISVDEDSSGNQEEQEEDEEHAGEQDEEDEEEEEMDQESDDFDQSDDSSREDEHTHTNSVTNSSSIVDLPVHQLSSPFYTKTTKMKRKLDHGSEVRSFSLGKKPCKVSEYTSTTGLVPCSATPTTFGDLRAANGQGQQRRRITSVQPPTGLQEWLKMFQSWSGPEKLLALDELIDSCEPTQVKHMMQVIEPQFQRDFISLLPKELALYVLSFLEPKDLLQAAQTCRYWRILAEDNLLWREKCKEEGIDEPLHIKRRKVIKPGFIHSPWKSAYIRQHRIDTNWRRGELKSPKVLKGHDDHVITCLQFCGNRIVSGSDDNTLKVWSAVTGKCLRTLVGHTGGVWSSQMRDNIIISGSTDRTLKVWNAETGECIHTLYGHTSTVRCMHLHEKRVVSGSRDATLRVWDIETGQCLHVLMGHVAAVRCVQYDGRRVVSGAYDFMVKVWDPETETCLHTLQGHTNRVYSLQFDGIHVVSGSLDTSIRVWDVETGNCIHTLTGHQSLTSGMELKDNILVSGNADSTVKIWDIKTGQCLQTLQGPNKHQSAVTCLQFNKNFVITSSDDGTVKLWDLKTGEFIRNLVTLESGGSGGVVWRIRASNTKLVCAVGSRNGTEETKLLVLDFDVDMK
# TEAD-YAP inh: TEAD-YAP interaction inhibition; HEK-TIYL cells, TEAD-Gal4/YAP UAS-luciferase luminescence; inhibition, % at 9.12 µM; 1.4% of 640,000 active; AID 1259422; in the data active = inhibition above about 32%;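 note: 0% = median of test compound wells and 100% = reference inhibitor wells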
# MITF primary: blocks human microphthalmia-associated transcription factor | O75030 | AlphaScreen MITF homodimerization, bead proximity signal | inhibition, % at 2.6 µM | 0.91% of 650,000 active | AID 1259374; in the data active = inhibition above about 50%;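 note: 0% = vehicle wells with protein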
# GPR151 activ: human GPR151 activation | Q8TDV0 | PathHunter beta-arrestin GPR151 cells, luminescence | activation, % at 11.2 µM | 1% of 650,000 active | AID 1508602; in the data active = activation above about 4.9%;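 note: 0% = median of compound wells and 100% = cells with positive control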
# GPR151 conf act: confirmation of human GPR151 activators. shares compounds with GPR151 activ. GPR151 PathHunter beta-arrestin cells, luminescence, 90 min; % of EA-reagent control over plate median. activation, % at 11.2 µM. 6,700 tested, under 10 active;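 active = mean percent activation across replicates above the confirmation screen cutoff of 4.91%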
# GPR119 ag: GPR119 activation, counter-screen for GPR151 activators; shares compounds with GPR151 activ; GPR119 PathHunter beta-arrestin cells, luminescence, 90 min; 0 = compound-well median, 100 = enzyme-acceptor control; activation, % at 11.2 µM; 0.3% of 6,700 active; AID 1508611;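 active = mean percent activation in the counterscreen above 29.09%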;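 note: counterscreen on off-target GPR119 to flag nonselective hits from the GPR151 activator screen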
# The depositor's hits bear a star; · = not tested or not shown. Compounds with a hit are over-represented: about 3.5% of the library has one in this group of screens.
SMILES,FBW7 act,TEAD-YAP inh,MITF primary,GPR151 activ,GPR151 conf act,GPR119 ag
COC(=O)c1c(NC(=O)COc2cccc(Br)c2)sc2c1CCCC2,0,-4,-3,-1,·,·
Cc1cc(N2CCC(C)CC2)nc2ccc(N)cc12,0,-35,1,7.4*,-1,-2
COc1cc2nc(NCCCOC(C)C)n3nc(-c4cccnc4)nc3c2cc1OC,0,10,1,5.2*,0,-9
Cc1nn(C)cc1CNC(=O)c1cc2nc(-c3ccco3)cc(C(F)(F)F)n2n1,1,5,11,-1,·,·
COc1ccc(S(=O)(=O)Nc2cccc([N+](=O)[O-])c2)c(Cl)c1Cl,0,13,-3,5.2*,-1,-4
CC(=O)Nc1cccc(NC(=O)CSc2ncnc3c2cnn3-c2ccccc2)c1,0,-4,2,0,·,·
CC(C)Sc1ccc2nnc(-c3ccc(F)cc3)n2n1,0,-14,6,0,·,·
CC(C)CN1CCOc2ccc(C3(O)CCN(C)CC3)cc2C1,0,-15,6,0,·,·
CC(C)Oc1c(Cl)cc(C=O)cc1Cl,0,22,12,6.8*,0,-1
Cc1cc(C(=O)CSc2nnc3ccccn23)c(C)n1-c1ccc(Br)cc1,0,-68,1,-1,·,·
O=C(Nc1ccnn1C1CCN(Cc2ccccc2F)CC1)C1CCCC1,0,-9,0,5.3*,-1,-16
NS(=O)(=O)c1ccc(CCNC(=O)CSc2nc(NC3CCCCC3)c3ccccc3n2)cc1,0,2,4,5.1*,-1,-4
Cc1nc2c(C(=O)N3CCN(c4cccc(Cl)c4)CC3)cnn2c(C)c1Cc1ccccc1Cl,0,12,2,5.3*,0,-5
O=C(O)CC1NC(=O)c2ccc(Br)cc21 (stereo not given),1,4,15,18*,0,-9
O=C(NCCCO)C(=O)Nc1ccc(I)cc1,0,-24,12,0,·,·
O=C(Nc1nc(-c2nc3ccccc3s2)cs1)c1ccc(S(=O)(=O)N2CCc3ccccc3C2)cc1,0,-27,8,2,·,·
O=C(Nc1ccnn1C1CCN(Cc2ccccc2OCCO)CC1)c1cccc(F)c1,0,-6,-10,5.9*,0,-3
CCN(CC)CC(=O)Nc1cccc(OC)c1,0,-1,1,3,·,·
COC(=O)C(CCCCCCC(C(=O)OC)C(=O)OC)C(=O)OC,0,-7,13,0,·,·
Nc1nonc1-n1nnc(C(=O)N/N=C/c2ccco2)c1CN1CCc2ccccc21,0,-7,-5,11*,0,2
O=C(Oc1ccc(-c2ccccc2)cc1)N1CCOCC1,0,-40,-2,5.8*,0,-11
C=CCOc1ccc(/C=C2\C(=O)NC(=O)N(C)C2=O)cc1Br,0,4,14,5.7*,1,8
COc1ccc(OC)c(C2/C(=C(\O)c3ccc(Br)cc3)C(=O)C(=O)N2c2cc(C(C)(C)C)on2)c1 (stereo not given),0,10,3,0,·,·
CCN(CCCNC(=O)c1cc2c(=O)oc3ccccc3c2s1)c1ccccc1,0,2,18,0,·,·
COc1ccc(CCNc2ccnc(Nc3ccc4ncccc4c3)n2)cc1,0,51*,63*,5.9*,0,2
SMILES,FBW7 act,TEAD-YAP inh,MITF primary,GPR151 activ,GPR151 conf act,GPR119 ag
C[C@H](CN)Oc1ncccc1C(=O)Nc1ccc2[nH]ncc2c1,0,1,-9,5.7*,-1,4
Cc1ccnc(NC(=O)C2CC=CCC2C(=O)O)c1 (stereo not given),0,-5,14,6.3*,0,-4
O=C(NCc1cccc(C(F)(F)F)c1)c1cccc(Nc2nccc3ccccc23)n1,0,2,2,5.5*,0,6
CCOC(=O)C1CCCN(Cc2ccc(NC(C)=O)cc2)C1 (stereo not given),0,3,21,1,·,·
O=S(=O)(Nc1nc2ccc(S(=O)(=O)N3CCCCC3)cc2s1)c1ccccc1,0,3,19,5.3*,-1,-9
COc1ccc(CNC(=O)/C(C#N)=C\c2ccc(O)cc2)cc1,0,0,0,3,·,·
CCCCCCCC1=NN2C(=N)/C(=C/c3ccc(-c4ccccc4[N+](=O)[O-])o3)C(=O)N=C2S1,1,-1,5,5.6*,0,8
COC(=O)C1=C(C(=O)OC)[C@@H]2N(Cc3ccccc3)c3ccccc3[C@@]23C[C@@H](CO)N=C3N1,0,·,-6,6.8*,0,-1
Cc1cc(Cl)n(-c2ccc([N+](=O)[O-])cc2)n1,0,7,4,-1,·,·
COc1cccc(CC2(CO)CCCN(Cc3cc(OC)c(OC)c(OC)c3)C2)c1 (stereo not given),0,1,-2,-1,·,·
CN(C(=O)c1ccc2c(c1)n(C)c(=O)n2C)c1nc2c(s1)CCc1occc1-2,0,-2,4,-1,·,·
O=C(COC(=O)c1ccccc1O)c1ccc(Br)cc1,0,-22,18,-2,·,·
COc1cccc(C=O)c1OCc1ccc(F)cc1,0,0,-12,5.2*,1,-5
Cc1ccccc1Cc1c(C)nc2c(C(=O)N3CCN(c4cccc(Cl)c4)CC3)cnn2c1C,0,4,6,3,·,·
CCOC(=O)c1cnc(SCc2cccc(F)c2)nc1N,0,-75,-5,0,·,·
CC1(C)Cc2cccc(C(=O)Nc3ccc(S(N)(=O)=O)cc3)c2O1,0,-1,3,0,·,·
c1cc2c(cc1CN1CCN(c3nc(NC4CC4)c4ncn(C5CCCCC5)c4n3)CC1)OCO2,0,3,14,0,·,·
Cc1csc2ncc(C(=O)N3CCc4ccccc43)c(=O)n12,0,-15,7,7.9*,2,-2
COC(=O)c1ccccc1NC(=S)NC(=O)c1ccc(Br)o1,0,13,3,2,·,·
CCC(=O)Nc1ccc(NC(=O)CSc2nc3c(c(=O)n(C)c(=O)n3C)n2C)cc1,0,14,15,15*,2,10
Clc1ccc2nc(CSc3nncn3-c3ccccc3)cn2c1,0,1,1,5.1*,0,6
Cc1cccc(-n2cc(-c3ccccc3)c3c(NC(C)C)ncnc32)c1,0,-21,7,5.0*,-1,-1
CCc1ccccc1NC(=S)NC(=O)c1ccc(Cl)cc1,0,6,1,1,·,·
CCCC(=O)Nc1ccc(Oc2ccc3c(c2)C(=O)NC3=O)cc1,0,-6,15,-1,·,·
Cn1nnc2cc(NC(=O)NCc3ccccc3)ccc21,0,-9,10,6.3*,0,-3
CC12CC3CC(C1)CC(NC(=O)c1ccc(Cl)cc1Cl)(C3)C2,0,-9,6,5.0*,0,-5
CC1=C(C#N)C(=O)NC(=O)/C1=C\c1ccc(-c2ccccc2)o1,0,1,5,-1,·,·
C=CCc1ccccc1OCC(O)Cn1nnc2ccccc21 (stereo not given),0,-17,-3,0,·,·
